The text below walks through data of PubChem BioAssay.

Molecules are shown by their SMILES. “And” between values parts separate entries of the source, which are not always exact repeats. Identical values can stand only once. The source made the active and inactive calls.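 Rule for the calls, unless noted: active = compounds whose cell count with miR-34 switched on is under 0.7 times the count with it off; inactive = the rest.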

Experiment [1] in a line: sensitizers of A549 cells to miR-34 induction, primary screen, imaging, A549 dox-inducible miR-34, nuclei and caspase counts (AID 1347080). As to conditions: A549 miR-34 inducible, Hoechst nuclei count, 48 h.
Experiment [2] in a line: survival rescue of mitochondrial mutant cells in low glucose, primary screen, MELAS cybrids, Rieske KO mouse fibroblasts, CellTiter-Glo (AID 1508586;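 active = mean z-score across replicates of 1.96 or higher in either the MELAS or the Rieske mutant cell line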;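 note: z relative to plate mean and SD of compound and empty wells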). For orientation: ATP-based viability assays read luminescence as a measure of living cells.
Experiment [3] has as its target NAD(+) hydrolase SARM1 (Homo sapiens) (UniProt Q6SZW1). Description: SARM1 TIR NADase inhibitors, cell lysate, NAD-Glo luminescence (AID 1508614;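 active = compound whose remaining NAD level is above about 45 nM, limit read from the data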;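 note: higher remaining NAD means stronger inhibition of SARM1 NADase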). The note with it: SAM-TIR HEK293T lysate NADase, at 1 µM, stronger effect = higher value.
For experiment [4], the target named is Mitogen-activated protein kinase 7 (Homo sapiens) (UniProt Q13164). In words: ERK5 transactivation activators in reporter cells, primary screen, cell-based, HTS (AID 1508626;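 active = luciferase signal above three times the same-plate solvent-only control wells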;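 note: luciferase driven by Gal4-ERK5 fusion binding five Gal4 sites before minimal TATA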). As to conditions: HeLa Gal4-ERK5 transactivation, 18 h, at 5 µM, stronger effect = higher value.
Sequence of Mitogen-activated protein kinase 7 (Homo sapiens) (Q13164 whole entry, looked up, the tested form may be a part): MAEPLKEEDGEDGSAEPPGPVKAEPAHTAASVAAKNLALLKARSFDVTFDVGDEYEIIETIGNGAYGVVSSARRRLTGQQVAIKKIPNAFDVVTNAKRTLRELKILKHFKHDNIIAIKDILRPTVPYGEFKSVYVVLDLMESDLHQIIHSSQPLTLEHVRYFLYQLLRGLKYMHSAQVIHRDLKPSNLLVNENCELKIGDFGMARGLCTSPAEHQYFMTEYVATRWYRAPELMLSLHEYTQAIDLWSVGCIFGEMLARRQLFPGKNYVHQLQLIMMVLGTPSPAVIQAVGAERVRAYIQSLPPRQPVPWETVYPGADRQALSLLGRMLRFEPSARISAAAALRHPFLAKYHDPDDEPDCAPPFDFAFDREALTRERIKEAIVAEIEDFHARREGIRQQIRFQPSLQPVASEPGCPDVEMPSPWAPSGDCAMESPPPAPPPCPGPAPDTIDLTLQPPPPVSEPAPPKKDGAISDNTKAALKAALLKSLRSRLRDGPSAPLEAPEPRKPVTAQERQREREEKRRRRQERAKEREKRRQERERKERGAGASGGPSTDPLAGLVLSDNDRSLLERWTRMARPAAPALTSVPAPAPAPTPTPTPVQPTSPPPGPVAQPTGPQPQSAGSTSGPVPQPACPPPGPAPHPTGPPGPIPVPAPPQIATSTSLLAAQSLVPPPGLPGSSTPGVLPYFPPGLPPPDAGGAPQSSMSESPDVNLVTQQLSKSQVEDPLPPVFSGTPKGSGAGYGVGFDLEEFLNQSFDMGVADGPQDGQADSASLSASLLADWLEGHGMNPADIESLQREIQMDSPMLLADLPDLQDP
Where [5] appears, read: stronger effect = lower value, cell number ratio, induced over uninduced.
Where [6] appears, read: measured here: relative caspase fold change +Dox/-Dox.
Setting [7] is: measured here: total cells with miR-34 induction, stronger effect = lower value.
Setting [8] is: measured here: total cells without miR-34 induction.
[9] abbreviates: MELAS cybrid survival, CellTiter-Glo 48 h, stronger effect = higher value.
[10] abbreviates: Rieske KO mouse fibroblast survival, CellTiter-Glo 72 h.

Sequence of NAD(+) hydrolase SARM1 (Homo sapiens) (Q6SZW1 whole entry, looked up, the tested form may be a part): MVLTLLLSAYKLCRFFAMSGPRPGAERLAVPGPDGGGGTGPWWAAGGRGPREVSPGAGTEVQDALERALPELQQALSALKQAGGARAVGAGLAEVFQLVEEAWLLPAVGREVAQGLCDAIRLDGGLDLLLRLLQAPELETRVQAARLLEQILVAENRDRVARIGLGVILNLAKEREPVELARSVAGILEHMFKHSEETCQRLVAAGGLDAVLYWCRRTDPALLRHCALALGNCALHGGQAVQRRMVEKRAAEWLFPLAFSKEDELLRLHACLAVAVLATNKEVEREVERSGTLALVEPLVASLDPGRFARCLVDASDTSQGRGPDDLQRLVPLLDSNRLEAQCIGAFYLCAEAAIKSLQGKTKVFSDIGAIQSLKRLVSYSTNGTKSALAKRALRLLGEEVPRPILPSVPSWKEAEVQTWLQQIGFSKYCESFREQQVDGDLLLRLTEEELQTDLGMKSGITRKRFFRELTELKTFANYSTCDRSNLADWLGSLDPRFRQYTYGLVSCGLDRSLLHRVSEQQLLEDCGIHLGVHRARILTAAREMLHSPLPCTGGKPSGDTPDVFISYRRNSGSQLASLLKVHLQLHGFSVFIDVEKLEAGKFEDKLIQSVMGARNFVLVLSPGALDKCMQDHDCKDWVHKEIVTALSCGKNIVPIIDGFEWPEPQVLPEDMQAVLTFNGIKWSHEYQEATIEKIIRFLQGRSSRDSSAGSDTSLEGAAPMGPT

Regarding `Cc1cc(C)nc(NS(=O)(=O)c2ccc(N)cc2)n1`, the fold change in experiment [1] (setting [5]) was 0.847 (inactive) and 0.927 (inactive) and 0.901 (inactive); in experiment [1] (setting [6]), 1.07 and 0.872 and 2.46. The cell count was 9060 and 8070 and 10900 in experiment [1] (setting [7]); 10700 and 8710 and 12100 in experiment [1] (setting [8]). Moreover, the z-score in experiment [2] (setting [9]) is -0.0833 (inactive) and 0.863 (inactive); in experiment [2] (setting [10]), -0.156 and 0.665. Also, in experiment [3], the remaining NAD was 10 nM (inactive). Besides, in experiment [4], the luciferase signal is 36 AU (inactive).

`CCOC(=O)OC(C)OC(=O)[C@@H]1N2C(=O)[C@@H](NC(=O)[C@H](N)c3ccccc3)[C@H]2SC1(C)C` (some centres not stated): the fold change is 0.838 (inactive) in experiment [1] (setting [5]) and 1.63 in experiment [1] (setting [6]). Besides, the cell count in experiment [1] (setting [7]) came out at 8230; in experiment [1] (setting [8]), 9820. Besides, the z-score in experiment [2] (setting [9]) is 0.0142 (inactive); in experiment [2] (setting [10]), -0.106. The remaining NAD in experiment [3] is 10 nM (inactive). Also, in experiment [4], the luciferase signal is 76 AU (inactive).

Regarding `Nc1c2ccccc2nc2ccccc12`, the figures for the fold change in experiment [1] (setting [5]) and in experiment [1] (setting [6]) were 2.19 (inactive) and 1, respectively. The cell count in experiment [1] (setting [7]) is 782; in experiment [1] (setting [8]), 356. For the same compound, the z-score in experiment [2] (setting [9]) was 2.4 (active); in experiment [2] (setting [10]), -1.96. In experiment [3], the remaining NAD was 10 nM (inactive). The luciferase signal in experiment [4] was 92 AU (inactive).

On to `CC(C(=O)O)c1ccc2c(c1)[nH]c1ccc(Cl)cc12` (configuration not stated), for which the fold change in experiment [1] (setting [5]) is 0.887 (inactive) and 0.921 (inactive); in experiment [1] (setting [6]), 0.75 and 3.71. Further, the cell count in experiment [1] (setting [7]) is 8310 and 12000; in experiment [1] (setting [8]) it was 9370 and 13100. Besides, the z-score was -0.267 (inactive) and -0.0777 (inactive) in experiment [2] (setting [9]); -0.169 and 0.447 in experiment [2] (setting [10]). Besides, the remaining NAD in experiment [3] was 10 nM (inactive). In experiment [4], the luciferase signal is 16 AU (inactive).

As for `CC(NCCC(c1ccccc1)c1ccccc1)c1ccccc1` (configuration not stated), the fold change was 0.975 (inactive) in experiment [1] (setting [5]) and 1.46 in experiment [1] (setting [6]). Also, the cell count in experiment [1] (setting [7]) was determined as 2830; in experiment [1] (setting [8]) it was 2900. In addition, the z-score in experiment [2] (setting [9]) was -0.775 (inactive); in experiment [2] (setting [10]) it was -0.331. For the same compound, the remaining NAD in experiment [3] is 10 nM (inactive). Also, the luciferase signal in experiment [4] is 36 AU (inactive).

In the case of `CCn1cc(C(=O)O)c(=O)c2cnc(N3CCCC3)nc21`, the fold change was 0.925 (inactive) in experiment [1] (setting [5]) and 1.02 in experiment [1] (setting [6]). Further, the cell count in experiment [1] (setting [7]) was found to be 8260; in experiment [1] (setting [8]) it was 8920. Also, the z-score in experiment [2] (setting [9]) is -0.0207 (inactive); in experiment [2] (setting [10]) it was -0.983. For the same compound, in experiment [3], the remaining NAD was 10 nM (inactive). Moreover, the luciferase signal in experiment [4] was 80 AU (inactive).

With `O=C(O)c1cc(=O)c2ccccc2o1`, the fold change was 0.884 (inactive) in experiment [1] (setting [5]) and 1.39 in experiment [1] (setting [6]). For the same compound, the cell count came out at 8030 in experiment [1] (setting [7]) and 9090 in experiment [1] (setting [8]). Further, the z-score in experiment [2] (setting [9]) is -0.239 (inactive); in experiment [2] (setting [10]) it was -0.17. The remaining NAD in experiment [3] was 10 nM (inactive). For the same compound, in experiment [4], the luciferase signal is 52 AU (inactive).

On to `CCN1CCCC(OC(=O)C(c2ccccc2)c2ccccc2)C1` (configuration not stated), for which the fold change in experiment [1] (setting [5]) is 0.985 (inactive) and 0.905 (inactive); in experiment [1] (setting [6]) it was 0.865 and 4.46. The cell count in experiment [1] (setting [7]) is 9410 and 10800; in experiment [1] (setting [8]), 9550 and 11900. Further, the values for the z-score in experiment [2] (setting [9]) and in experiment [2] (setting [10]) were 0.463 (inactive) and -0.154, respectively. In experiment [3], the remaining NAD is 10 nM (inactive). In experiment [4], the luciferase signal was 64 AU (inactive).

In the case of `COc1ccc(C(=O)c2ccccc2O)c(O)c1`, the fold change in experiment [1] (setting [5]) is 0.854 (inactive) and 0.825 (inactive); in experiment [1] (setting [6]) it was 1.04 and 0.52. Besides, the cell count was 8680 and 11300 in experiment [1] (setting [7]); 10200 and 13700 in experiment [1] (setting [8]). Also, the z-score is 0.849 (inactive) in experiment [2] (setting [9]) and -0.0959 in experiment [2] (setting [10]). In addition, in experiment [3], the remaining NAD was 10 nM (inactive). Also, the luciferase signal in experiment [4] was 92 AU (inactive).

Turning to `Nc1nccs1`, the fold change in experiment [1] (setting [5]) is 0.923 (inactive); in experiment [1] (setting [6]), 0.616. The cell count in experiment [1] (setting [7]) was found to be 7980; in experiment [1] (setting [8]), 8650. The results for the z-score in experiment [2] (setting [9]) and in experiment [2] (setting [10]) were -0.119 (inactive) and -0.205, respectively. The remaining NAD in experiment [3] was 10 nM (inactive). Besides, the luciferase signal in experiment [4] was 40 AU (inactive).

With `COc1cnc(NS(=O)(=O)c2ccc(N)cc2)nc1`, the fold change in experiment [1] (setting [5]) is 0.943 (inactive) and 0.91 (inactive) and 0.881 (inactive); in experiment [1] (setting [6]), 1.15 and 0.841 and 2.64. For the same compound, the cell count in experiment [1] (setting [7]) was 9880 and 7410 and 11400; in experiment [1] (setting [8]), 10500 and 8140 and 12900. Moreover, the z-score was -0.122 (inactive) and -0.879 (inactive) in experiment [2] (setting [9]); -1.17 and -0.837 in experiment [2] (setting [10]). In experiment [3], the remaining NAD is 10 nM (inactive). Moreover, in experiment [4], the luciferase signal is 40 AU (inactive).

Regarding `Nc1ncnc2c1ncn2[C@@H]1O[C@H](COP(=O)(O)O)[C@@H](O)[C@H]1O`, the fold change in experiment [1] (setting [5]) was 0.848 (inactive); in experiment [1] (setting [6]), 1.03. Also, the cell count was found to be 9640 in experiment [1] (setting [7]) and 11400 in experiment [1] (setting [8]). Also, the z-score is 0.774 (inactive) in experiment [2] (setting [9]) and 0.196 in experiment [2] (setting [10]). In addition, the remaining NAD in experiment [3] was 10 nM (inactive). Besides, the luciferase signal in experiment [4] is 292 AU (active).

As for `Cc1cc(=O)n(-c2ccccc2)n1C`, the fold change in experiment [1] (setting [5]) was 0.939 (inactive) and 0.859 (inactive) and 0.88 (inactive); in experiment [1] (setting [6]) it was 0.938 and 0.796 and 1.12. Further, the cell count in experiment [1] (setting [7]) is 8700 and 7960 and 10700; in experiment [1] (setting [8]), 9270 and 12100. Moreover, the z-score in experiment [2] (setting [9]) was -0.258 (inactive) and 0.556 (inactive); in experiment [2] (setting [10]) it was -0.2 and -0.0597. The remaining NAD in experiment [3] was 10 nM (inactive). In experiment [4], the luciferase signal is 116 AU (inactive).

As for `CCN(CC)CCOC(=O)C(c1ccccc1)c1ccccc1`, the fold change in experiment [1] (setting [5]) was 0.854 (inactive) and 1.02 (inactive) and 0.902 (inactive); in experiment [1] (setting [6]), 1.3 and 0.648 and 3.67. Besides, the cell count in experiment [1] (setting [7]) was 8150 and 4320 and 11300; in experiment [1] (setting [8]) it was 9550 and 4250 and 12500. Besides, the z-score was -0.171 (inactive) and -1.08 (inactive) in experiment [2] (setting [9]); 0.0167 and -0.106 in experiment [2] (setting [10]). In addition, the remaining NAD in experiment [3] is 10 nM (inactive). In addition, the luciferase signal in experiment [4] was 84 AU (inactive).
